Source: PubChem BioAssay AID1159580 (chemical genetic matrix, 2015)
Out of some 5,500 compounds screened, about 2,000 (36%) were called active. Inconclusive results (about 18%) are left out. Cut-off read from the data, not from the text of the source: active = normalized growth mostly below about 0.91 (no sharp cut-off); inconclusive = no clear call, values can overlap the other calls; inactive = mostly above about 0.92. The list shows a part of the results.

Assay: chemical genetic growth profiling, strain panel (AID 1159580);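 note: tested at 20 µM; growth read once vehicle control cultures reached saturation at 30 °C; 1 = growth at the plate median or of vehicle wells; lower values mean less growth of the strain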
Settings: growth OD

Measured: normalized growth

CCCCC(CC)CN=C(N)NC(N)=NCCCCCCN=C(N)NC(N)=NCC(CC)CCCC (centres undefined)
active: S. cerevisiae deletion strains, locus YKL009W, strain mrt4, hits give low values 0.0745 | S. cerevisiae deletion strains, locus YKL068W, hits give low values 0.0576 | S. cerevisiae deletion strains, locus YKL085W, strain MDH1 (second series), hits give low values 0.0564 | S. cerevisiae deletion strains, locus YKL085W, strain MDH1, hits give low values 0.0564 | S. cerevisiae deletion strains, locus YKL160W, strain elf1, hits give low values 0.0635 | S. cerevisiae deletion strains, locus YKL190W, strain CNB1, hits give low values 0.05 | S. cerevisiae deletion strains, locus YKR001C, strain vps1, hits give low values 0.0639 | S. cerevisiae deletion strains, locus YKR026C, strain gcn3, hits give low values 0.0659 | S. cerevisiae deletion strains, locus YKR091W, strain srl3, hits give low values 0.0594 | S. cerevisiae deletion strains, locus YLL001W, strain dnm1, hits give low values 0.0606 | S. cerevisiae deletion strains, locus YLL026W, hits give low values 0.0577 | S. cerevisiae deletion strains, locus YLL041C, strain sdh2, hits give low values 0.0581 | S. cerevisiae deletion strains, locus YLR027C, strain aat2, hits give low values 0.0557 | S. cerevisiae deletion strains, locus YLR039C, strain RIC1, hits give low values 0.0876 | S. cerevisiae deletion strains, locus YLR058C, strain SHM2, hits give low values 0.0571 | S. cerevisiae deletion strains, locus YLR102C, strain apc9, hits give low values 0.0596 | S. cerevisiae deletion strains, locus YLR113W, strain HOG1, hits give low values 0.113 | S. cerevisiae deletion strains, locus YLR221C, strain rsa3, hits give low values 0.0636 | S. cerevisiae deletion strains, locus YLR258W, strain gsy2, hits give low values 0.0577 | S. cerevisiae deletion strains, locus YLR262C, strain YPT6 (second series), hits give low values 0.0725 | S. cerevisiae deletion strains, locus YLR262C, strain YPT6, hits give low values 0.104 | S. cerevisiae deletion strains, locus YLR268W, strain sec22, hits give low values 0.0602 | S. cerevisiae deletion strains, locus YLR320W, strain mms22, hits give low values 0.0987 | S. cerevisiae deletion strains, locus YLR330W, strain CHS5, hits give low values 0.0561 | S. cerevisiae deletion strains, locus YLR342W, strain FKS1 (second series), hits give low values 0.0721 | S. cerevisiae deletion strains, locus YLR342W, strain FKS1, hits give low values 0.0635 | S. cerevisiae deletion strains, locus YLR357W, strain rsc2, hits give low values 0.127 | S. cerevisiae deletion strains, locus YLR370C, strain arc18, hits give low values 0.0632 | S. cerevisiae deletion strains, locus YLR371W, strain rom2, hits give low values 0.0612 | S. cerevisiae deletion strains, locus YLR384C, strain iki3, hits give low values 0.0589 | S. cerevisiae deletion strains, locus YLR418C, strain cdc73, hits give low values 0.0906 | S. cerevisiae deletion strains, locus YML016C, strain PPZ1, hits give low values 0.0539 | S. cerevisiae deletion strains, locus YML032C, strain rad52, hits give low values 0.0626 | S. cerevisiae deletion strains, locus YML120C, strain ndi1, hits give low values 0.0582 | S. cerevisiae deletion strains, locus YML124C, strain tub3, hits give low values 0.058 | S. cerevisiae deletion strains, locus YMR058W, strain fet3, hits give low values 0.0606 | S. cerevisiae deletion strains, locus YMR078C, strain ctf18, hits give low values 0.0695 | S. cerevisiae deletion strains, locus YMR125W, strain sto1, hits give low values 0.0772 | S. cerevisiae deletion strains, locus YMR129W, hits give low values 0.0584 | S. cerevisiae deletion strains, locus YMR205C, strain PFK2, hits give low values 0.0839 | S. cerevisiae deletion strains, locus YMR223W, strain ubp8, hits give low values 0.0589 | S. cerevisiae deletion strains, locus YMR231W, strain pep5, hits give low values 0.0657 | S. cerevisiae deletion strains, locus YMR263W, strain SAP30, hits give low values 0.0593 | S. cerevisiae deletion strains, locus YMR307W, strain GAS1, hits give low values 0.118 | S. cerevisiae deletion strains, locus YNL067W, strain RPL9B, hits give low values 0.051 | S. cerevisiae deletion strains, locus YNL071W, strain lat1, hits give low values 0.0619 | S. cerevisiae deletion strains, locus YNL128W, strain TEP1, hits give low values 0.0666 | S. cerevisiae deletion strains, locus YNL183C, strain NPR1, hits give low values -0.00134 | S. cerevisiae deletion strains, locus YNL209W, strain ssb2, hits give low values 0.0592 | S. cerevisiae deletion strains, locus YNL233W, strain BNI4, hits give low values 0.06 | S. cerevisiae deletion strains, locus YNL248C, strain rpa49, hits give low values 0.0743 | S. cerevisiae deletion strains, locus YNL250W, strain rad50, hits give low values 0.0631 | S. cerevisiae deletion strains, locus YNL271C, strain bni1, hits give low values 0.0667 | S. cerevisiae deletion strains, locus YNL298W, strain CLA4, hits give low values 0.0608 | S. cerevisiae deletion strains, locus YNL307C, strain MCK1, hits give low values 0.0671 | S. cerevisiae deletion strains, locus YNL322C, strain KRE1 (second series), hits give low values 0.0646 | S. cerevisiae deletion strains, locus YNL322C, strain KRE1, hits give low values 0.05 | S. cerevisiae deletion strains, locus YNR049C, strain mso1, hits give low values 0.058 | S. cerevisiae deletion strains, locus YNR052C, strain pop2, hits give low values 0.0629 | S. cerevisiae deletion strains, locus YOL006C, strain TOP1, hits give low values 0.124 | S. cerevisiae deletion strains, locus YOL012C, strain htz1 0.144 | S. cerevisiae deletion strains, locus YOL147C, strain pex11, hits give low values 0.058 | S. cerevisiae deletion strains, locus YOR001W, strain rrp6, hits give low values 0.0671 | S. cerevisiae deletion strains, locus YOR061W, strain CKA2, hits give low values 0.0521 | S. cerevisiae deletion strains, locus YOR069W, strain VPS5, hits give low values 0.0535 | S. cerevisiae deletion strains, locus YOR070C, strain gyp1, hits give low values 0.0584 | S. cerevisiae deletion strains, locus YOR080W, strain dia2, hits give low values 0.0635 | S. cerevisiae deletion strains, locus YOR083W, strain WHI5, hits give low values 0.0619 | S. cerevisiae deletion strains, locus YOR106W, strain vam3, hits give low values 0.0658 | S. cerevisiae deletion strains, locus YOR136W, strain idh2, hits give low values 0.0692 | S. cerevisiae deletion strains, locus YOR144C, strain elg1, hits give low values 0.0567 | S. cerevisiae deletion strains, locus YOR184W, strain ser1, hits give low values 0.0701 | S. cerevisiae deletion strains, locus YOR231W, strain MKK1, hits give low values 0.0983 | S. cerevisiae deletion strains, locus YOR265W, strain rbl2, hits give low values 0.0559 | S. cerevisiae deletion strains, locus YOR270C, strain vph1, hits give low values 0.0983 | S. cerevisiae deletion strains, locus YOR290C, strain snf2, hits give low values 0.0664 | S. cerevisiae deletion strains, locus YOR316C, strain cot1, hits give low values 0.0588 | S. cerevisiae deletion strains, locus YPL051W, strain arl3, hits give low values 0.0606 | S. cerevisiae deletion strains, locus YPL055C, strain LGE1, hits give low values 0.0672 | S. cerevisiae deletion strains, locus YPL078C, strain atp4, hits give low values 0.0617 | S. cerevisiae deletion strains, locus YPL106C, strain sse1, hits give low values 0.0996 | S. cerevisiae deletion strains, locus YPL240C, strain hsp82, hits give low values 0.0572 | S. cerevisiae deletion strains, locus YPL256C, strain CLN2, hits give low values 0.111 | S. cerevisiae deletion strains, locus YPR119W, strain clb2, hits give low values 0.0609 | S. cerevisiae deletion strains, locus YPR141C, strain kar3, hits give low values 0.0639 | S. cerevisiae deletion strains, locus YPR163C, strain tif3, hits give low values 0.0715 | S. cerevisiae deletion strains, locus YPR167C, strain met16, hits give low values 0.0622 | S. cerevisiae deletion strains, strain wtn01, hits give low values 0.0578 | S. cerevisiae strains, strain wild type, hits give low values 0.0505
